# Screening data from PubChem BioAssay.
# CYP2C19 inhib: inhibitors of human CYP2C19. actives 21% (n = 96,000). inhibition, % at 5 µM. P33261. AID 778. CYP2C19 Supersomes, luciferin-H EGE luminescence, 30 min;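 active = CYP2C19 inhibition above a set limit at 5 µM in the primary screen, cut at about 50% in these data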;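 note: plate controls were negative control wells for no effect and 2.5 mM tranylcypromine positive control for full effect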
# CYP2C9 inhib: inhibitors of human CYP2C9; actives 20% (n = 96,000); AID 777; P11712; inhibition, % at 5 µM; CYP2C9 Supersomes, luciferin-H conversion, luminescence;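 active = blocking of liver enzyme CYP2C9 beyond about 50% at 5 µM, limit read from the data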
# Cav32 inh: inhibitors of human Cav3.2 T-type calcium channel. actives 4% (n = 100,000). Cav3.2-expressing cells, Fluo-4 calcium fluorescence FDSS; stronger effect = lower value. O95180. B-score at 10 µM;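 active = single-dose well whose peak fluorescence ratio is a statistical outlier from its plate by either plate-standardised score or position-corrected B-score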
# CYP2C9 activ: activators of human CYP2C9; P11712; recombinant CYP2C9, luciferin-H conversion, luminescence; stronger effect = higher value; factor 1 = untreated enzyme, 0 = blocked; activation factor at 5 µM; actives 1.4% (n = 96,000); AID 1024;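 active = activation factor of 2 or more for CYP2C9 at a 5 µM dose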;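 note: 0 = sulfaphenazole-blocked wells and 1 = vehicle-only wells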
# CYP2C19 activ: activators of human cytochrome P450 2C19. P33261. recombinant CYP2C19, luciferin-H EGE luminescence; stronger effect = higher value; 0 = fully inhibited enzyme, 1 = untreated enzyme. activation factor at 5 µM. 96,000 tested, under 10 active. AID 1025;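 active = activation factor of at least 2 at 5 µM in the primary screen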;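 note: 0 = wells with 2.5 mM tranylcypromine and 1 = vehicle-only wells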
# PTK2B oligo ant: blocks oligomerization of human Pyk2 in cells. Q14289. Q293 cells, Pyk2 FERM NanoBiT luminescence; stronger effect = lower value. z-score (the deposit names both 25 µM and 10 µM). actives 0.83% (n = 99,000). AID 1347419;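 active = Z-score of -3 or lower, scaled per plate to the spread of control and sample wells; inactive = z-score above -3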;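 note: negative z-score means lost luminescence so less FERM oligomerization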
# Target sequence (Q14289 whole entry, looked up): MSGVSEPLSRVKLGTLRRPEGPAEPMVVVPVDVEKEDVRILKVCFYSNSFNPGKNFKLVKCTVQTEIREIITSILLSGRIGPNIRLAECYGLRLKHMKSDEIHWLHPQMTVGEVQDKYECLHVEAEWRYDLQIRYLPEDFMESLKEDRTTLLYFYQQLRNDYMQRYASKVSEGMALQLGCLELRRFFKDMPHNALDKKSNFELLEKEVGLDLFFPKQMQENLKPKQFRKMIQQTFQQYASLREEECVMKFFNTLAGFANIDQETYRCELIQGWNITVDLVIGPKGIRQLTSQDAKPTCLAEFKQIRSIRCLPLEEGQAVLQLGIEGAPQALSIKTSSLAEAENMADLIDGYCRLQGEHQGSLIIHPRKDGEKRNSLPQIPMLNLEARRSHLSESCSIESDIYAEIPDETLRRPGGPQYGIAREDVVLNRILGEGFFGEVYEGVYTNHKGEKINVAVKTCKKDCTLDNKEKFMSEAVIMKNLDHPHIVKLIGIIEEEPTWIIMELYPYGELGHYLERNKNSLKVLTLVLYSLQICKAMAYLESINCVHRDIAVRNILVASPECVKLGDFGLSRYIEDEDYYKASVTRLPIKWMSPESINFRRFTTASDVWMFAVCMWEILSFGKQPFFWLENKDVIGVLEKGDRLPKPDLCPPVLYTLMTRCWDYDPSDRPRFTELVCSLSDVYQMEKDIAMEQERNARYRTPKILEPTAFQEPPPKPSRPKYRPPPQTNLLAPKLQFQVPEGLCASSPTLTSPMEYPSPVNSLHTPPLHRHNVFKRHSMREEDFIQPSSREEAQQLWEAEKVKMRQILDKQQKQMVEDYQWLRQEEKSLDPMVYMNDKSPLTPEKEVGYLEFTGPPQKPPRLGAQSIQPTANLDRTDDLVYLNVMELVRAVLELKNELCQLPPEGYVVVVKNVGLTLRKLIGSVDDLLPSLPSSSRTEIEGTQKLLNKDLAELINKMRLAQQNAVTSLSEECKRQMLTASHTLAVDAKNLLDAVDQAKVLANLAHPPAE
# * hit, by the source's call; x = no result shown; ! = a repeat was not active. An excerpt weighted towards active compounds, which were near 27% of everything screened.
SMILES,CYP2C19 inhib,CYP2C9 inhib,Cav32 inh,CYP2C9 activ,CYP2C19 activ,PTK2B oligo ant
Cc1ccc(N(CC(=O)NCc2cccs2)S(=O)(=O)c2cccs2)cc1,96*,74*,-1.3,0.3,0,-1.9
Cc1cc(C(=O)Nc2c(F)cc(F)cc2Br)c(C)o1,1,-2,0.52,1,1,0.93
Cc1ccc(CNC(=O)Cn2c(=O)oc3ccccc32)o1,24,0,0.15,1,0.8,0.17
CCCCNC(=O)c1ccc(S(=O)(=O)c2ccc(Cl)cc2)c(NC(C)=O)c1,49,38,-0.71,0.6,0.5,-0.07
Cc1cc(=O)[nH]c(SCC(=O)Nc2ccc(Br)cc2)c1C#N,95*,93*,-9.8*,0.1,0.1,-0.79
CC(CN1CCOCC1)OC(=O)C(c1ccccc1)c1ccccc1 (stereo not drawn),x,x,-0.57,x,x,-0.41
Cc1ccc(S(=O)(=O)c2c(COC(=O)c3ccc(Cl)cc3)c(-c3ccccc3)nn2C)cc1,67*,52*,-2.5,0.5,0.3,-0.65
CS(=O)(=O)N1CCc2cc(S(=O)(=O)Nc3ccc4oc5c(c4c3)CCCC5)ccc21,96*,93*,-1.4,0.1,0,-0.61
COc1ccc(Br)cc1[C@H]1[C@H]2C=CC[C@@H](C)[C@@H]2C(=O)N1Cc1ccccc1,x,x,0.31,x,x,x
O=C1C(Nc2ccccc2)=C/C(=N/S(=O)(=O)c2cccs2)c2ccccc21,x,x,x,x,x,-3.8*
Fc1ccc(NCc2nnc(SCc3nnc(-c4ccccc4)o3)n2CC2CCCO2)cc1 (stereo not drawn),41,33,0.51,0.7,0.6,-0.09
CCOC(=O)C1=C(C)NC(C)=C(C(=O)OCC)C1C(=O)OCC(=O)N1CCC(C)CC1,12,35,0.39,0.7,0.9,-0.07
N#Cc1cn(-c2ccccc2)nc1-c1ccco1,14,32,-0.2,0.7,0.9,-0.6
Cc1nc(-c2ccccc2)sc1-c1nc(-c2ccncc2)ncc1S(=O)(=O)c1ccccc1,93*,96*,x,0,0.1,-2.3
Cc1sc2nc(CSCC(=O)Nc3ccccc3C#N)[nH]c(=O)c2c1C,x,x,x,x,x,0.08
O=C(CSc1nnc(-c2ccc(Cl)cc2)o1)N1CCN(c2ccccc2)CC1,-22,-14,x,1.1,1.2,x
CNc1nn(-c2cccc(Cl)c2)nc1N,18,23,0.2,0.8,0.8,-0.73
CN(CC(=O)NCc1ccccn1)S(=O)(=O)c1ccccc1,20,13,1.3,0.9,0.8,1.7
CSc1nnc(-c2ccccc2N=Cc2c(C)[nH]n(-c3ccccc3)c2=O)c(=O)[nH]1,-2,32,0.13,0.7,1,-1.1
Cc1ccc2[nH]c(=O)c(CN(Cc3cccnc3)C(=O)c3ccncc3)cc2c1,91*,80*,0.18,0.2,0.1,0.57
CCCCNC(=O)c1c(CSc2ccccc2)noc1C(=O)NCc1ccccc1,x,x,0.84,x,x,x
Cc1cc(=O)oc(C)c1C(=O)NCC1COc2ccccc2O1 (stereo not drawn),17,55*,0.48,0.5,0.8,-0.21
COc1ccc(NC(=S)NC(NC(=O)c2ccccc2Cl)C(Cl)(Cl)Cl)c([N+](=O)[O-])c1 (stereo not drawn),24,74*,-3.6,0.3,0.8,-1.1
c1ccc(Cn2c(-c3ccco3)nc3nc4ccccc4nc32)cc1,0,9,-0.056,0.9,1,0.28
Cc1ccc(S(=O)(=O)N2CCN(C(=O)c3nn(C(C)C)c(=O)c4ccccc34)CC2)cc1C,38,59*,0.26,0.4,0.6,-1.5
SMILES,CYP2C19 inhib,CYP2C9 inhib,Cav32 inh,CYP2C9 activ,CYP2C19 activ,PTK2B oligo ant
CCOc1ccc(Nc2nc(Cc3nnc(SCC(=O)c4ccc(C)c(C)c4)o3)cs2)cc1,-3,4,-1.9,1,1,-0.69
CCOC(=O)Cc1nn2c(=O)cc(C)nc2s1,-2,8,-5*,0.9,1,-0.33
Nc1ccc(C#Cc2c(-c3ccsc3)oc3ccc(N4CCOCC4)cc23)cc1,x,x,1,x,x,x
CC1CN=C(c2cccn2Cc2ccc(F)cc2Cl)O1 (stereo not drawn),42,2,-0.098,1,0.6,0.12
CCOC(=O)c1cnn(CCOC(=O)c2cccs2)c1NC(=O)c1cccs1,75*,86*,-0.13,0.1,0.2,-1.3
COCCN(CCOC)C(=O)c1cc2sc3ccccc3c2s1,34,-179,-1.1,2.8*,0.7,-2.4
CN1CCN(c2ccccc2NC(=O)c2ccc(-c3ccccc3)cc2)CC1,94*,70*,0.6,0.3,0.1,-0.42
O=C(NCCO)c1cc2c(s1)CCC2,17,1,0.88,1,0.8,-0.05
O=C(CSc1nnc(COc2ccccc2)n1-c1ccccc1)c1ccccc1,38,43,-6.1*,0.6,0.6,-0.73
Cc1ccc(O)c(C2=NOC(O)(C(F)(F)F)C2)c1 (stereo not drawn),68*,17,-1.1,0.8,0.3,0.75
COc1cccc(OC)c1C(=O)NC(C)c1ccccc1 (stereo not drawn),x,x,-0.013,x,x,0.07
Cc1cc(C(=O)N2CCN(Cc3ccc4c(c3)OCO4)CC2)cs1,96*,59*,-0.33,0.4,0,-0.02
Cc1ccc(NC(=O)NC2CCN(S(=O)(=O)c3ccc(F)cc3)CC2)cc1,x,x,0.15,x,x,-0.62
CN=C1S/C(=C\c2cn(C(C)=O)nc2-c2ccccc2)C(=O)N1C,x,x,-0.5,x,x,x
CCN(CCCNC(=O)Cn1ncc2c(=O)oc3ccccc3c21)c1cccc(C)c1,64*,70*,x,0.3,0.4,x
CCCCCn1c(CCNC(=O)c2cccs2)nc2ccccc21,96*,92*,-3.4,0.1,0,-0.26
COC(=O)CC1COc2ccccc2N1C(=O)c1cccc(Cl)c1 (stereo not drawn),63*,46,-0.015,0.5,0.4,0.08
CC1CCN(c2ccc([N+](=O)[O-])cn2)CC1,x,x,x,x,x,-0.55
CN(CC(=O)N1CCCCCC1)S(=O)(=O)c1cccc2cccnc12,16,-226,-1.6,3.3*,0.8,x
Cc1c(Cc2ccc3c(c2)OCO3)sc(NC(=O)C(C)(C)C)c1C#N,-8,9,0.032,0.9,1.1,x
N#Cc1ccsc1NC(=O)CSc1ncnc2ccccc12,30,64*,-1.9,0.4,0.7,0.35
Cc1ccc2c(c1)OC(=O)CC2c1ccccc1 (stereo not drawn),68*,47,0.66,0.5,0.3,2.3
O=C(c1ccccc1)c1cn[nH]c1-c1ccccc1O,26,21,0.61,0.8,0.7,0.49
Cn1nnc2cc(C(=O)NCc3ccc4c(c3)OCO4)ccc21,52*,25,-0.066,0.8,0.5,0.64
Cn1c(C(=O)NCc2cccs2)cc2oc3ccccc3c21,51*,79*,x,0.2,0.5,-0.54
CN(CCNC(=O)C1CCN(S(=O)(=O)c2cnc[nH]2)CC1)Cc1ccccc1,40,52*,1.2,0.5,0.6,-0.43
